# From PubChem BioAssay
# Rows were chosen to be rich in hits. Some 3.2% of all compounds tested hit in one or more screens of this group.
# ALOX12 inhib: blocks human 12-lipoxygenase activity. P18054. purified 12-hLO, xylenol orange hydroperoxide absorbance. AID 1452. Potency, µM (top dose mostly 57.1 µM), for the others: at the top dose activity change, negative = inhibition, usual class: inhibitors. 150,000 tested, 0.12% active; note: potency is the fitted concentration of half-maximal effect; nearly all actives have a fitted effect of over 55% in size
# Target sequence (P18054 whole entry, looked up): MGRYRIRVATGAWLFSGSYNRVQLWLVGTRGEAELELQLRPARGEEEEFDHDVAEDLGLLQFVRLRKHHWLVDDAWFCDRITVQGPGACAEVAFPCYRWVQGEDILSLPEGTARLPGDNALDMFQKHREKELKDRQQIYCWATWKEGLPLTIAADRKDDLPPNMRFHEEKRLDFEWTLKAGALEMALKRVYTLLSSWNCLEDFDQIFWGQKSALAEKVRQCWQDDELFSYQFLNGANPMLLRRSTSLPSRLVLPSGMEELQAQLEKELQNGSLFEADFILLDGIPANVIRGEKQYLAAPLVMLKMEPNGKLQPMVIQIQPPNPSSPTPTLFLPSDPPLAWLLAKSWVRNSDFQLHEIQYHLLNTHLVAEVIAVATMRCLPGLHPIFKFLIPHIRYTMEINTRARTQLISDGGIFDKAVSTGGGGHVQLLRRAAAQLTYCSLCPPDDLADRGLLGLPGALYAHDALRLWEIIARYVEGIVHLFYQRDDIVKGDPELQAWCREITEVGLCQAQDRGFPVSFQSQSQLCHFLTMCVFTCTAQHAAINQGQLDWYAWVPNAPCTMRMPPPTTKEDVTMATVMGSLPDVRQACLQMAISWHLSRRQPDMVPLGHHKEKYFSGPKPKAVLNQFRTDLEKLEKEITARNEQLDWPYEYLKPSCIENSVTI
#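 Xylenol orange chromogenic assay: hydroperoxide from 12hLO oxidises Fe(II), giving red-shifted Fe(III)-XO absorbance. Conditions: 150 nM enzyme, 40 uM arachidonic acid, 25 mM Hepes pH 7.0, 0.01% Triton X-100, 30 min, room temperature.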
# PNC inhibitor: perinucleolar compartment assembly inhibition. activity change (PNC), negative = inhibition, % at 10 µM. 140,000 tested, 3.1% active. PC3M PTB-GFP, PNC prevalence imaging, 16 h; hits give low values;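 active = readout at or below -70, meaning at least 70% loss of cells showing the perinucleolar compartment, a nuclear body marking cancer cells; inconclusive = readout between -30 and a set limit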;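 note: plate controls were DMSO wells for no effect and camptothecin positive control wells for full effect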
#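 Read-out is percentage of cells bearing a perinucleolar compartment, from automated 20x imaging of fixed, Hoechst-stained PC3M PTB-GFP cells. Cells were seeded 4 h, then exposed 16 h to compound (23 nl of library stock) in duplicate plates.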
# 15-hLO-2 inh: blocks human 15-lipoxygenase 2 activity. purified 15hLO-2, xylenol orange hydroperoxide absorbance. 110,000 tested, 0.56% active. O15296. AID 881. Potency, µM (titrated, usually from 57.1 µM), without a hit: at the top dose activity change, negative = inhibition, usual class: inhibitors; note: potency is the fitted concentration of half-maximal effect; nearly all actives have a fitted effect of over 60% in size
#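 Purified human 15hLO-2 (50 nM final) preincubated with compounds 15 min at room temperature in 25 mM Hepes pH 7.5, 0.01% Triton X-100, then 45 uM arachidonic acid added for 90 min; hydroperoxide detected via ferrous/xylenol orange, 573/405 nm absorbance ratio.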
# Active calls of the source: *; ? = inconclusive; · = no result given; [ ] = dose if it differs, or a comment. Unless noted, calls come from the whole dose curve; as a rule, active = well fitted curve in the direction sought with a large enough effect; inconclusive = small, poorly fitted or top-dose-only effect, or another doubt; inactive = no such curve, though single readings can be large; an effect the other way counts as inactive or inconclusive. Unless noted, % is set by controls: 0 for no effect and ±100 for the full control effect.
SMILES,ALOX12 inhib,PNC inhibitor,15-hLO-2 inh
O=C(N/N=C/c1c[nH]c2ccccc12)c1cc(-c2ccc3ccccc3c2)n[nH]1,-4%,-113*,·
CCOC(=O)c1sc(/N=C/N(C)C)c(C(=O)OCC)c1C,-1%,-82*,-9%
COc1ccccc1NC(=S)NC(=O)C1CC1,-1%,-7,·
Cc1ccc(OCc2nnc(SCC(=O)N3CCOCC3)n2C)cc1,1%,-107*,-2%
CC(C)OC(=O)Cn1nnc(-c2ccccc2)n1,3%,-9,-3%
CCCCCCCC1=Cc2ccc(F)cc2C(C(C(C)=O)C(=O)OC)N1C(=O)OC (stereo unspecified),-4%[11.4 µM],·,·
C=C[C@H](N)CCC(=O)O,-4%,·,14%
COC(=O)[C@@H]1C[C@@]2(O)[C@H](O)[C@H](O)[C@H](O)C[C@H]2N1Cc1ccc(N2CCN(C)CC2)cc1,-1%,·,18%
CC(=O)c1nn(-c2cccc(Br)c2)cc1C(=O)c1ccco1,4%,-10,·
O=C(Nc1nc2ccccc2s1)c1ccc(OCC2CCCO2)cc1 (stereo unspecified),2%,25,·
COc1ccc(/C=C(/NC(=O)c2ccccc2)c2nc3ccc(Cl)cc3[nH]2)cc1OC,0%,6,·
COc1ccc(-c2cc(C(=O)OCC(=O)Nc3cc(C)on3)c3ccccc3n2)cc1OC,-4%,26,?
Cc1ccccc1NC(=O)/C(C#N)=C\c1cccnc1,-3%,-82*,-8%
Cc1ccc(S(=O)(=O)N2CCOCC2)cc1NC(=O)CN1CCN(c2ccc(O)cc2)CC1,-5%,41,·
CCCn1c(=O)c(C)cn2nc(N)nc12,0%,·,15%
COc1ccc(C)cc1NC(=O)CN(c1ccccc1F)S(C)(=O)=O,0%,-3,-1%
CCOC(=O)Nc1nc(-c2ccccc2)c(C)s1,-3%[11.4 µM],·,1%[11.4 µM]
CC(C)C(=O)NC(=S)Nc1ccc(S(=O)(=O)NC(C)(C)C)cc1,-8%,-107*,-13%
Cn1c(SCC(=O)N2c3ccccc3Sc3ccc(Cl)cc32)nnc1-c1ccco1,9%,0,·
Cc1cc2ccccn2c1C(=O)c1ccc(Cl)cc1,-5%,-105*,-11%
S=c1ccss1,-25%,·,?
CC(Nc1oc(-c2ccccc2)nc1-c1ccc(C(F)(F)F)cc1)c1ccccc1 (stereo unspecified),0%,·,·
CN(Cc1ccco1)c1ncncc1-c1cccc(NS(C)(=O)=O)c1,·,·,-6%
COc1c(CC(=O)c2cc3c(cc2O)OC(C)(C)C(O)C3)ccc2c1C=CC(C)(C)O2 (stereo unspecified),-3%,·,13%
C=CCn1c(=O)c2ccccc2n2c(SCc3nnc(-c4ccccc4Br)o3)nnc12,-7%,-2,-17%
SMILES,ALOX12 inhib,PNC inhibitor,15-hLO-2 inh
O=C(NCCn1ccc2ccccc21)c1ccc(S(=O)(=O)N2CCCCC2)cc1,-6%,-81*,-1%
COC(=O)C1=C(C)NC(C)=C(C(=O)OC)C1C1CC=CCC1 (stereo unspecified),-6%,-104*,·
CCN1CCN(C(C)C(=O)Nc2c(C)n(C)n(-c3ccccc3)c2=O)CC1 (stereo unspecified),-6%,27,-15%
O=C(CSc1ncn[nH]1)NCCC(c1ccccc1)c1ccccc1,-8%,-2,18%
O=C(NNc1nc2ccc(Cl)cc2s1)c1cc(-c2cccs2)nc2ccccc12,-5%,62,·
O=C(Cc1cn(Cc2cccc(Cl)c2)c2ccccc12)N1CCCC1,-5%,-5,·
COC(=O)N1C2CC3(C)C=C(C)OC1(C)C3c1ccccc12 (stereo unspecified),1%[11.4 µM],·,·
CCn1c(SCC(=O)C(C)(C)C)nnc1-c1ccccn1,0%,-30,-1%
O=C(Nc1nnc(SCC(=O)N2CCOCC2)s1)c1ccccc1,-1%,-89*,·
COc1ccccc1C1N(c2cc(Cl)ccc2OC)C(=O)C2CCCN21 (stereo unspecified),0%,-106*,7%
COc1cc2c(cc1OC)C(C(=O)Nc1ccc3c(c1)OCCO3)C(c1cccnc1)N(C)C2=O (stereo unspecified),-4%,1,4%
FC(F)Oc1ccc(-c2csc(Cc3nnc4n3CCCCC4)n2)cc1,4%,-100*,·
CN(C)C(=O)c1ccc(-c2nc(Nc3ccc(F)cc3)c3ccccc3n2)cc1,-2%,·,-8%
